# ELG1 DNA repair: qHTS screen for small molecules that inhibit ELG1-dependent DNA repair in human embryonic kidney (HEK293T) cells expressing luciferase-tagged ELG1. 2.3% of 330,000 active. Potency, µM (top dose mostly 46.1 µM), hits mostly inhibitors. HEK293T ELG1-luciferase reporter, luminescence, 16 h; DNA damage induced by 5-fluorouridine. AID 504467, 2011; further: nearly all actives have a fitted effect of over 55% in size
#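 In this reporter screen, reduction of luminescence relative to DMSO vehicle indicated activity. Compounds and 5-fluorouridine were added together to 2,000 cells per well, incubated for 16 hr at 37 °C, then developed with ONE-Glo.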
# TDP1 cell noCPT: qHTS for Inhibitors of human tyrosyl-DNA phosphodiesterase 1 (TDP1): qHTS in cells in absence of CPT. DT40 Tdp1-/- hTDP1 cells, no CPT, ATP luminescence, 48 h. Potency, µM (doses to about 46.2 µM), most hits filed as inhibitors. 15% of 420,000 active. AID 686978, 2013; further: nearly all actives have a fitted effect of over 55% in size
#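 Cells were dispensed at 400 per well, compounds added by pin tool, plates incubated ≥48 hr at 37 °C, then CellTiter-Glo added for 30 min at room temperature before luminescence reading. Line: DT40 Tdp1-/- complemented with hTDP1; camptothecin omitted.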
# DT40 TDP1 CPT: qHTS for Inhibitors of human tyrosyl-DNA phosphodiesterase 1 (TDP1): qHTS in cells in presence of CPT; 12% of 420,000 active; AID 686979, 2013; chicken DT40 Tdp1-/-;hTDP1 cells + 20 nM CPT, ATP luminescence, 48 h; Potency, µM (doses to about 46.2 µM), usual class: inhibitors; further: nearly all actives have a fitted effect of over 55% in size
#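 Chicken DT40 Tdp1-/- cells complemented with human TDP1, 400 cells/well, exposed to compounds plus 20 nM camptothecin for at least 48 h at 37 C; viability read as ATP content by CellTiter-Glo luminescence.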
# IL-1B inflam inh: qHTS for Inhibitors of Inflammasome Signaling: IL-1-beta AlphaLISA Primary Screen | activity change, % at 57.5 µM | THP-1 LPS/ATP IL-1B secretion, AlphaLISA, 16 h; active compounds read low | 4.7% of 360,000 active | AID 743279, 2014; in the data active means activity change below about -50%; inconclusive means mostly about -30% to -49%
#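 Secreted IL-1B measured by AlphaLISA bead assay after 16 h compound exposure of THP-1 cells; compounds (final up to 57.5 uM) added 1 h before LPS (250 ng/mL) and ATP (1.25 mM) stimulation; lower signal means less secretion.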
# HT1080-NT tox: qHTS for induction of synthetic lethality in tumor cells producing 2HG: qHTS for the HT-1080-NT fibrosarcoma cell line; Potency, µM (series often up to 46.1 µM), most hits filed as cytotoxic; 1.6% of 360,000 active; AID 686970, 2013; HT-1080-NT fibrosarcoma viability, CellTiter-Glo ATP luminescence, 48 h;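 further: NT is the 2HG producing partner of a matched IDH1 knockdown line; nearly all actives have a fitted effect of over 55% in size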
#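 Compounds were tested in concentration-response format on HT-1080-NT cells for 48 hours at 37 degrees C. Cell viability came from CellTiter-Glo luminescence; curves were classified by r2, response magnitude and activity.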
# HT1080 IDH1KD tx: qHTS for induction of synthetic lethality in tumor cells producing 2HG: qHTS for the HT-1080-IDH1KD cell line; HT-1080 IDH1 knockdown viability, ATP luminescence, 48 h; Potency, µM (doses to about 46.1 µM), hits mostly cytotoxic; 2% of 360,000 active
#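 IDH1KD HT-1080 cells, 750/well, RPMI + 5% FBS; compound pinned after 2 h settling; 48 h, 37 °C; CellTiter-Glo luminescence; % activity normalised to DMSO and no-cell wells; curves fitted, classed by r2 and efficacy.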
# Numbers stand for hits; 0 = inactive; ? = inconclusive; - = no result given; [ ] = dose if it differs, or a comment. In the library only some 19% were active in any assay of this set; here they are far more common. Unless noted, the call rests on the fitted dose curve; in most records, active means well fitted curve in the direction sought with a large enough effect; inconclusive means small, poorly fitted or top-dose-only effect, or another doubt; inactive means no such curve, though single readings can be large; an effect the other way counts as inactive or inconclusive.
SMILES,ELG1 DNA repair,TDP1 cell noCPT,DT40 TDP1 CPT,IL-1B inflam inh,HT1080-NT tox,HT1080 IDH1KD tx
Cc1ccc(S(=O)(=O)NCc2cn3c(C)csc3n2)cc1,0,0,0,0,0,0
CCSc1nc2sc3c(c2c(=O)n1-c1ccccc1)CCN(C)C3,0,?,?,0,0,0
CC(C)(C)C1CCc2c(sc(NC(=O)c3ccco3)c2C(=O)Nc2ccccc2Cl)C1 (stereo unspecified),-,0,0,-,-,-
CCCCNC(=O)C1(C)CCCCN1Cc1ccc2ccccc2c1 (stereo unspecified),-,?,23µM,0,0,?
C=C1CCN([C@@H](CC(C)C)C(=O)N2CCCC2)S(=O)(=O)c2ccccc21,-,?,?,0,0,0
Cc1ccc(C)c(N2CCN(CCCNC(=O)c3ccc4nc(N5CCCCC5)sc4c3)CC2)c1,-,10µM,18µM,-,-,-
O=C(Cc1c(Cl)cccc1Cl)Nc1cccnc1,0,0,?,0,0,0
COc1ccc(C(N)c2csc(Nc3ccc(C(=O)NCCCO)cn3)n2)cc1 (stereo unspecified),-,?,?,0,0,0
O=C(Nc1ccc(N2CCN(C(=O)c3ccc(Cl)cc3)CC2)cc1)c1ccc([N+](=O)[O-])o1,?,1.2µM,2.9µM,-107,10µM,2.6µM
Cc1cc(Sc2nc(N)ncc2[N+](=O)[O-])ncn1,?,1.3µM,0.73µM,-109,5.8µM,6.5µM
Cc1ccc(-n2nc(C)c3c(C)cc(=O)n(CC(=O)NC(C)c4ccccc4)c32)cc1 (stereo unspecified),-,0,0,-,-,-
CC(C)Cc1ccccc1S(N)(=O)=O,0,0,0,0,0,0
Cc1nc2cc(NC(=O)c3ccco3)ccc2n1C,?,0,0,0,0,0
Cn1c(Sc2ccc(C(=O)O)cc2[N+](=O)[O-])nnc1-c1ccccc1,0,?,21µM,0,0,0
O=c1nc(N/N=C/C=C/c2ccccc2)cn[nH]1,?,8.2µM,?,0,?,0
CCOC(=O)c1cc(-c2ccc(C)cc2)n(CCC(=O)NC(C)CC)c1C (stereo unspecified),?,?,?,0,0,0
Cc1[nH]nc2nc(SCC(=O)NC3CCCCC3)n(-c3ccc(Br)cc3)c(=N)c12,?,6.5µM,8.2µM,0,0,?
Cc1csc(NC(=O)CSc2nc(C(C)C)nc3ccccc23)n1,0,12µM,?,-96,?,0
COc1ccc(C2NC(=O)c3ccccc3N2)c(OC)c1OC (stereo unspecified),-,?,?,0,0,?
CS(=O)(=O)c1ncc(Cl)c(C(=O)Nc2ccc(OC(F)F)cc2)n1,0,1.16µM,0.82µM,-98.6,?,13µM
CCCCC(=O)Nc1nnc(S(=O)(=O)N(C)Cc2ccccc2)s1,-,0,0,-,-,-
Cc1cc(C)c(NC(=O)CSc2ccnc(=O)[nH]2)c(C)c1,-,0,?,-,-,-
CN1c2ccccc2C(C)(C)C12CC(c1cccc(S(=O)(=O)N3CCCC3)c1)=NO2 (stereo unspecified),0,16µM,?,0,0,0
Cc1nnsc1C(=O)NCC1Cc2cccc(-c3ncccn3)c2O1 (stereo unspecified),-,0,0[9.04 µM],-,-,-
COc1ccc2nc(N(Cc3cccnc3)C(=O)Cc3ccccc3)sc2c1,-,0,0,-,-,-
SMILES,ELG1 DNA repair,TDP1 cell noCPT,DT40 TDP1 CPT,IL-1B inflam inh,HT1080-NT tox,HT1080 IDH1KD tx
CCCCn1c(-c2csc(CC)c2)n[nH]c1=S,0,?,21µM,0,0,0
Cc1cc(C)cc(NC(=S)Nc2ccc3cn[nH]c3c2)c1,?,?,0,-53.1,0,0
Cc1cc(C)c(O)c(-c2cc(C(=O)Nc3ccc(S(=O)(=O)N4CCOCC4)cc3)[nH]n2)c1,21µM,16µM,16µM,-86,21µM,?
O=C(NCc1ccncc1)C(=O)NCC(c1ccco1)N1CCN(c2ccccc2)CC1 (stereo unspecified),21µM,0,?,0,0,0
CCCC(=O)Nc1nc2ccc(NC(=O)c3ccccc3F)cc2s1,0,2.1µM,1.8µM,0,?,?
COc1cccc(C(=O)Nc2nnc(-c3ccc(Cl)cc3)o2)c1,0,10.3µM,10.3µM,0,0,0
COc1ccc(Nc2nc3c(S(=O)(=O)c4ccccc4)nnn3c3ccsc23)cc1OC,-,0,0,-,-,-
CC(NC(=O)C1CCN(c2nnc(-n3cccc3)s2)CC1)C12CC3CC(CC(C3)C1)C2 (stereo unspecified),0,15µM,16µM,0,0,0
COc1cc(C=C(c2nc3ccccc3s2)c2nc3ccccc3s2)cc(OC)c1O,?,?,23.1µM,-82.5,0,0
CCC(C(=O)Nc1ccccc1N1CCCC1)c1ccccc1 (stereo unspecified),0,16µM,?,0,0,0
COCC(=O)Nc1cc(C(=O)N2CCc3c(Cl)cccc3C2)c2c(c1)nc(-c1ccncc1)n2C,-,0,0,-,-,-
COc1ccc(NC(=O)CSC2=Nc3ccccc3C3=NC(CCC(=O)NC4CCCCC4)C(=O)N23)cc1Cl (stereo unspecified),-,23µM,?,-,-,-
Cc1[nH]c2ccc(C(=O)Nc3ccncc3)cc2c1C,12µM,12µM,13µM,0,0,0
CCCc1nc2ccccc2c(C(=O)OC(C)C(=O)NCc2ccc3c(c2)OCO3)c1CC (stereo unspecified),21µM,18µM,29µM,?,0,0
O=C(NCC(=O)N1CCN(c2ccccc2)CC1)c1ccc(Br)o1,0,0,0,0,0,0
COc1ccc(CCN2C(=S)N(c3ccc(Cl)cc3)C(=O)C2CC(N)=O)cc1OC (stereo unspecified),?,16µM,15µM,0,0,?
COc1cccc(CNS(=O)(=O)c2c(C(=O)N3CCC(C)CC3)c(C)n(C)c2C)c1,-,0,0,-,-,-
Cc1ccc(-n2nnnc2CNC(=O)c2ccccc2)cc1C,-,0,0,-,-,-
COC(=O)c1ccc(NC(=O)CC2C(=O)N(c3cccc(OC)c3)C(=O)N2Cc2cccc(OC)c2)cc1 (stereo unspecified),-,15µM,?,-,-,-
CCn1c2ccccc2c(=O)c2ccccc21,0,0,?,0,0,0
CC1CCCCN1C(=O)c1ccc(C(=O)Nc2ccc(F)cc2)cc1 (stereo unspecified),0,?,0,0,0,0
COc1cc(NC(=S)NCCc2c[nH]c3ccccc23)c(OC)cc1Cl,?,?,?,-66.1,?,?
O=S(=O)(CCN1CCSCC1)c1ccc(Cl)cc1,0,0,0,-73,0,0
